Bioassay records deposited in PubChem by National Center for Advancing Translational Sciences (NCATS).
Compounds with a hit are over-represented: about 12% of the library has one in this group of screens.
G9a block – qHTS Assay for Inhibitors of Histone Lysine Methyltransferase G9a; Histone-lysine N-methyltransferase EHMT2 (Homo sapiens), Q96KQ7; G9a H3K9 monomethylation, AlphaScreen, 2 h; Potency, µM (titrated, usually from 102 µM), usual class: inhibitors; 350,000 compounds, 8.8% hits; further: nearly all actives have a fitted effect of over 75% in size
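Chemiluminescent proximity detection of H3K9 monomethylation, read after 10 min bead incubation in the dark. Reaction: 20 nM G9a, 500 nM biotin-H3K9 peptide, 20 uM SAM cofactor, 2 h, room temperature, following 15 min enzyme-compound preincubation.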
L3MBTL1 inh – qHTS Assay for the Inhibitors of L3MBTL1; Lethal(3)malignant brain tumor-like protein 1 (Homo sapiens), Q9Y468; AlphaScreen L3MBTL1–H3K9me1 peptide binding; Potency, µM (doses to about 57.1 µM), most hits filed as inhibitors; 230,000 compounds, 0.66% hits; AID 485360, 2010; further: nearly all actives have a fitted effect of over 60% in size
Target sequence (Q9Y468 whole entry, looked up): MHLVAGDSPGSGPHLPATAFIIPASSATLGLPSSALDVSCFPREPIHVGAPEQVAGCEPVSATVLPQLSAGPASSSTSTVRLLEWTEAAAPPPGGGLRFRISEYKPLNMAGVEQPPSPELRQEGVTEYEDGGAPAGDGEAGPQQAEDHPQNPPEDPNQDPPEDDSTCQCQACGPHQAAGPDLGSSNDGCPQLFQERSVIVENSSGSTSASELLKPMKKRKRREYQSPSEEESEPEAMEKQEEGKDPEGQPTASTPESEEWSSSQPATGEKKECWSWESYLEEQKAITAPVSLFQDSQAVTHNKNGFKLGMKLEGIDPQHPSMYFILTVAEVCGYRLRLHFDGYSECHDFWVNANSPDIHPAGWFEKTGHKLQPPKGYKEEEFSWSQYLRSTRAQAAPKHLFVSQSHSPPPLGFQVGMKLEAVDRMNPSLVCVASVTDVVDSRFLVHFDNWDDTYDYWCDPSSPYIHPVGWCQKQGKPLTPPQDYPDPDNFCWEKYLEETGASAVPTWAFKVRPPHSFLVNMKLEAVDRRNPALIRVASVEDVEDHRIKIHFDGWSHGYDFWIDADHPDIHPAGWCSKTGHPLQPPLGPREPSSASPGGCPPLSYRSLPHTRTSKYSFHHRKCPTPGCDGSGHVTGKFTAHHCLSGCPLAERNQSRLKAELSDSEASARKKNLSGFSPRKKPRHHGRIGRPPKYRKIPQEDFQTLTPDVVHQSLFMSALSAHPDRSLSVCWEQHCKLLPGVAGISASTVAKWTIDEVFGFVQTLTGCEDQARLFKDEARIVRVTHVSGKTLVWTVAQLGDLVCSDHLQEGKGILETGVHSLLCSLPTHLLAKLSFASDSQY
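AlphaScreen proximity signal between nickel-chelate acceptor and streptavidin donor beads (final 10 ug/mL) reports binding of 50 nM L3MBTL1 to 75 nM biotin-H3 K9me1 peptide; complex incubated with compounds 30 min at room temperature; cefsulodin titration as control.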
HP1b binding inh – HTS for Inhibitors of HP1-beta Chromodomain Interactions with Methylated Histone Tails | AlphaScreen HP1-beta / biotin-H3K9me3 peptide binding | AID 540317, 2011 | Chromobox protein homolog 1 (Homo sapiens), P83916 | Potency, µM (doses to about 114 µM), hits mostly inhibitors | 390,000 compounds, 0.56% hits; further: nearly all actives have a fitted effect of over 70% in size
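Compound inhibition of the preformed complex between 50 nM HP1-beta and 50 nM biotinylated H3K9me3 peptide was read by AlphaScreen. Buffer was PBS pH 7.4 with 0.01% Tween-20. Incubations ran 30 min at room temperature, with 10 ug/mL donor/acceptor beads.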
BAZ2B block – qHTS Assay for Inhibitors of BAZ2B; AlphaScreen BAZ2B-H3K14Ac peptide displacement; Potency, µM (top dose mostly 114 µM), hits mostly inhibitors; 360,000 compounds, 4.4% hits; AID 504333, 2011; further: nearly all actives have a fitted effect of over 60% in size
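Multi-concentration screen (max 110 uM) measuring displacement of acetylated histone H3 peptide from BAZ2B by AlphaScreen, using 50 nM protein, 50 nM peptide and 10 ug/mL streptavidin donor plus Ni-chelate acceptor beads.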
JMJD2A Tudor – qHTS Assay for Inhibitors of JMJD2A-Tudor Domain | Potency, µM (highest dose often 114 µM), hits mostly inhibitors | AID 504339, 2011 | 390,000 compounds, 4.4% hits | AlphaScreen JMJD2A-Tudor / H3K4me3 peptide binding | Lysine-specific demethylase 4A (Homo sapiens), O75164; further: nearly all actives have a fitted effect of over 50% in size
Sfp PPTase inh – qHTS Assay for Inhibitors of Bacillus subtilis Sfp phosphopantetheinyl transferase (PPTase). 4'-phosphopantetheinyl transferase ffp (Bacillus subtilis), Q9F4F7. Biochemical Sfp PPTase activity, qHTS. Potency, µM, actives largely listed as inhibitors. 310,000 compounds, 3.5% hits;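 further: the enzyme is Sfp with the accession as filed and its product quenches rhodamine fluorescence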
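Step 1, compound plus 15 nM Sfp-PPTase, 15 min, room temperature. Step 2, add rhodamine-CoA (5 uM) and BHQ-2-YbbR (12.5 uM). Step 3, read 525/598 nm fluorescence at 0 and 30 min.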
A number is an active result; - = inactive; ? = inconclusive; . = no result given; ! = a repeat was not active; [ ] = another dose, or the depositor's remark. The call rests on the fitted dose curve; in most records, active means well fitted curve in the direction sought with a large enough effect; inconclusive means small, poorly fitted or top-dose-only effect, or another doubt; inactive means no such curve, though single readings can be large; an effect the other way counts as inactive or inconclusive.

SMILES | G9a block | L3MBTL1 inh | HP1b binding inh | BAZ2B block | JMJD2A Tudor | Sfp PPTase inh
Cc1cccc(N2C(=O)CC(N3CCN(c4ccc(Cl)cc4)CC3)C2=O)c1 (stereo unspecified) | - | - | - | - | - | -
CCc1ccccc1NC(=O)c1ccc(CN2C(=O)CCn3nc(C)cc32)cc1 | ? | . | - | - | - | .
CSc1nnc(-c2ccc(S(=O)(=O)N3CCOCC3)cc2)n1C | 22µM | . | - | - | - | -
Cc1ccc(N(C(=O)CCCC(=O)Nc2ccccn2)C(C(=O)NC2CCCC2)c2ccc(O)cc2)cc1C (stereo unspecified) | 8.9µM | . | - | - | - | -
CC(O)CCC(=O)NNC(=S)Nc1ccccc1 (stereo unspecified) | -[12.7 µM] | - | - | - | - | -
O=S(=O)(Nc1ccc(-c2ccc(N3CCCCC3)nn2)cc1)c1ccc(OC(F)(F)F)cc1 | - | . | - | - | - | .
COc1ccc(S(=O)(=O)Nc2ccncc2)c(C)c1C | - | - | - | - | - | 89µM
CCc1ccccc1NC(=O)Cn1nnc(-c2nc(-c3ccc(C)cc3)no2)c1N | - | . | - | - | - | .
Cc1ccc(CNC(=O)c2cc3sccc3n2Cc2ccc(Cl)cc2)cc1 | ? | . | - | - | - | .
COc1ccc(S(=O)(=O)NC(CC(=O)O)c2ccco2)cc1 (stereo unspecified) | - | - | - | - | - | -
CCCCNC(=O)c1nn(-c2ccc(C)cc2)c(=O)c2c1c1ccccc1n2C | - | . | - | . | - | .
Cc1ccc(CNC(=O)C2CCN(S(=O)(=O)N3CC(C)CC(C)C3)CC2)cc1 (stereo unspecified) | - | . | - | - | - | -
c1ccc(CNc2ccnc(-c3ccoc3)n2)cc1 | . | . | . | . | . | -
S=c1nc(C2COc3ccccc3O2)[nH][nH]1 (stereo unspecified) | 3.55µM | - | - | ? | 1.78µM | 22.4µM
COc1ccc(OC)c(/C=c2\sc3nc(-c4cccs4)nn3c2=O)c1 | 11.2µM | - | - | - | - | -
CN(C)c1ccc(/C=C(\NC(=O)c2ccccc2)C(=O)NCc2ccncc2)cc1 | 28µM | . | - | - | - | -
Nc1nc2c(ncn2-c2ccccc2)c(=O)[nH]1 | . | . | - | . | - | .
CC/C(=N\NC(=S)Nc1cc(C)ccc1C)c1ccc(OC(F)F)cc1 | 3.2µM | - | ? | ? | ? | ?
CC1CCN(S(=O)(=O)c2ccc3c(c2)N(CC(=O)NCCN(C)C)C(=O)CS3)CC1 | - | . | - | - | - | .
CC(C)c1ccc(NC(=O)C2CCCN2S(=O)(=O)c2ccc3nc(-c4ccccc4)[nH]c3c2)cc1 (stereo unspecified) | - | . | - | ? | - | .
CCOC(=O)c1[nH]c(C)c(C(=O)NC2CCCCC2)c1C | 79µM | . | - | - | - | -
Cc1ccccc1N1CC(=O)N(c2ccccc2C)CC1=O | - | . | - | - | - | -
Cc1cccc(OCc2n[nH]c(=S)n2C2CCCCC2)c1 | 1.78µM | - | - | - | ? | -
CCOc1ccc(/C(O)=C2/C(=O)C(=O)N(c3ccccn3)C2c2ccc(C)cc2)c(C)c1 (stereo unspecified) | 50.1µM | . | ? | - | 35.5µM | -
COc1ccc(C2C(C(C)=O)=C(O)C(=O)N2c2cccnc2)cc1OC (stereo unspecified) | ? | . | - | ? | 79µM | -
SMILES | G9a block | L3MBTL1 inh | HP1b binding inh | BAZ2B block | JMJD2A Tudor | Sfp PPTase inh
CCc1ccc2c(c1)NC(c1ccc(C)cc1)=NC(c1cccs1)=N2 | 12.6µM | . | ? | 25.1µM | 44.7µM | .
COc1ccc(CCN2CN(S(=O)(=O)c3ccccc3)c3nc4ccccc4nc32)cc1OC | 32µM | - | - | - | - | -
Cc1c2cnn(CC(=O)Nc3c(F)c(F)cc(F)c3F)c(=O)c2c(C)n1Cc1ccccc1F | ? | . | - | 56µM | ? | -
Cc1ccc(Cn2cc(CCC(=O)NC3CCC(C)CC3)c3ccccc32)cc1 (stereo unspecified) | - | . | - | - | - | .
O=C(O)c1cc(Oc2ccc([N+](=O)[O-])cc2)cc(Oc2ccc([N+](=O)[O-])cc2)c1 | . | . | . | . | . | -
COc1cc2ncnc(NCc3ccccc3)c2cc1OC | 70.8µM | - | - | - | -[11.4 µM] | -
CCCNC(=O)c1nnsc1S(=O)c1ccc(Cl)cc1 (stereo unspecified) | 25.1µM | - | - | - | - | 20µM
Cc1ccc(N(Cc2cccs2)C(=O)c2ccc(Br)o2)cc1 | - | . | - | - | - | .
CCOC(=O)CNC(=O)C1CCCCC1 | . | . | - | . | - | .
CCC[C@H](NC(C)=O)C(=O)N[C@H]1CC(=O)ONCCCC[C@@H](C(N)=O)NC(=O)[C@H](Cc2c[nH]c3ccccc23)NC(=O)[C@H](CCCN=C(N)N)NC(=O)[C@@H](Cc2ccc3ccccc3c2)NC(=O)[C@H](Cc2cnc[nH]2)NC1=O | . | . | . | . | . | -
CCCC(=O)Nc1ccc(NC(=O)c2ccccc2OC)cn1 | - | - | - | - | - | -
CN(Cc1ccc(N(C)C)cc1)C(=O)c1cc2ccccc2o1 | 40µM | . | ? | 32µM | 50µM | -
COc1ccccc1N1CCN(c2nc3ccccc3n3cnnc23)CC1 | - | . | - | - | - | .
CC(=O)Nc1ccc2c(c1)ncn2-c1ccccc1 | ? | - | - | - | - | -
COc1ccc2[nH]c3c(c2c1)CCN1C(=O)N([C@@H](C)C(=O)NCc2ccco2)C(=O)[C@]31C | - | - | - | 50µM | - | -
COc1cc(/C=C2/NC(=O)N(Cc3ccccc3F)C2=O)ccc1Oc1ccc([N+](=O)[O-])cn1 | - | - | - | - | - | -
CC1(C)O[C@@H]2C[C@H]3[C@@H]4CCC5=CC(=O)C=C[C@]5(C)[C@H]4C(O)C[C@]3(C)[C@]2(C(=O)CO)O1 (stereo partly specified) | -[12.7 µM] | . | . | . | . | -
Cc1cc(C)n2[nH]c(=O)c(N=Nc3ccccc3)c2n1 | 7.94µM | . | - | ? | ? | -
O=C(Cc1ccccc1[N+](=O)[O-])N1CCOCC1 | - | - | - | - | - | -
COc1cccc(-c2csc(-c3c(N)c(C(=O)c4ccccc4)n4ccccc34)n2)c1 | - | . | - | - | - | .
COc1ccc(OC)c(NC(=O)C2CCCN(S(=O)(=O)c3ccc4[nH]c(=O)ccc4c3)C2)c1 (stereo unspecified) | - | . | - | - | - | .
CCc1nc(-c2ccccc2)c2ccccn12 | 16µM | . | - | . | - | 28µM
COc1ccc(NS(=O)(=O)c2cc(NC(=O)c3ccc(=O)[nH]c3)ccc2N2CCCC2)cc1 | . | . | - | 39.8µM | ? | -
CCOC(=O)CC(NC(=O)c1cc2cccc(OC)c2oc1=O)c1cccc([N+](=O)[O-])c1 (stereo unspecified) | 32µM | ? | - | - | ? | 50µM
NCCCC[C@H](NC(=O)[C@H](Cc1c[nH]c2ccccc12)NC(=O)[C@H](CC(=O)O)NC(=O)[C@H](Cc1cnc[nH]1)NC(=O)[C@H](CO)NC(=O)[C@H](Cc1c[nH]c2ccccc12)NC(=O)[C@H](Cc1cnc[nH]1)NC(=O)[C@@H]1CCC(=O)N1)C(=O)N1CCC[C@H]1C(=O)NCC(N)=O | . | . | . | . | . | -
SMILES | G9a block | L3MBTL1 inh | HP1b binding inh | BAZ2B block | JMJD2A Tudor | Sfp PPTase inh
COC(=O)C1=C(C(=O)OC)[C@@H]2N(Cc3ccccc3)c3ccccc3[C@@]23C[C@@H](C(=O)OC)N(S(=O)(=O)c2ccc(C#N)cc2)C3=N1 | . | . | . | . | . | -
O=C(Nc1nnc(S(=O)(=O)N2CCCCCC2)s1)c1ccc(Br)cc1 | 14.1µM! | - | ? | - | ? | -
COc1ccc(OC)c(Nc2nc(-c3sc(NC(=O)c4ccccc4)nc3C)cs2)c1 | -[12.7 µM] | - | . | - | . | -
CC(=O)c1cccc(NC(=O)Nc2cccs2)c1 | ? | . | - | ? | - | ?
CN1CCN(C(=O)C(=O)Nc2c3c(nn2-c2cccc(Cl)c2)CSC3)CC1 | - | . | - | - | - | .
CCOC(=O)C1(C)/C(=N/Nc2ccc(S(N)(=O)=O)cc2)C(=O)C(=O)N1c1ccccc1 (stereo unspecified) | 35µM | . | - | - | - | -
